Most compounds without a hit are left out; they make up all but 7.5% or so of the library.
KinaseGlo FLuc = Counterscreen for Luciferase (Kinase-Glo TM) Inhibition; Kinase-Glo luciferase, ATP luminescence, 8 min; 0.28% of 200,000 active; Potency, µM (top dose mostly 38.3 µM), without a hit: at the top dose activity change, negative = inhibition, usual class: inhibitors; Luciferin 4-monooxygenase (Photuris pensylvanica), Q27757; note: % is set by controls: 0 for no effect and ±100 for the full control effect; nearly all actives have a fitted effect of over 60% in size
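Kinase-Glo luciferase light output from ATP and luciferin was measured with 10 uM ATP, within the enzyme's linear range. Buffer: 50 mM imidazole pH 7.2, 50 mM KCl, 7 mM MgCl2, 0.01% Tween 20, 0.05% BSA; luminescence read after 8 min at ambient temperature.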
Rab9 promoter act = qHTS Assay for Rab9 Promoter Activators; Huh7 Rab9 promoter-luciferase reporter, luminescence, 24 h; Potency, µM (doses to about 9.22 µM), for the others: at the highest dose activation, negative = inhibition, actives largely listed as activators; 2.8% of 320,000 active; AID 485297, 2010; note: % of control where 0% means no effect; nearly all actives have a fitted effect of over 60% in size
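Measured in stably transfected Huh7 cells bearing a Rab9 promoter–luciferase construct: 24 h compound treatment at 37 °C, followed by luminescence detection.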
NPC1 promoter act = qHTS Assay for NPC1 Promoter Activators; Huh7 NPC1 promoter luciferase reporter, 24 h; Potency, µM (top dose mostly 9.22 µM), without a hit: at the highest dose activation, actives largely listed as activators; 2.4% of 320,000 active; AID 485313, 2010; note: % of control where 0% means no effect; nearly all actives have a fitted effect of over 60% in size
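NPC1 promoter–luciferase Huh7 cells; 24 h compound; luminescence.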
ELG1 genotox = qHTS screen for small molecules that induce genotoxicity in human embryonic kidney (HEK293T) cells expressing luciferase-tagged ELG1 | HEK293T ELG1-luciferase reporter, luminescence, 16 h | Potency, µM (series often up to 46 µM), for the others: top-dose activity change, positive = activation, actives largely listed as activators | 1.3% of 330,000 active | AID 504466, 2011; note: % of control where 0% means no effect; nearly all actives have a fitted effect of over 60% in size
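16 hr compound incubation (37 °C, 5% CO2) of HEK293T cells carrying luciferase-tagged ELG1; luciferase then measured by ONE-Glo luminescence after 30 min at RT.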
FLuc modulator = qHTS profiling assay for firefly luciferase inhibitor/activator using purifed enzyme and Km concentrations of substrates (counterscreen for miR-21 project); Luciferin 4-monooxygenase (Photinus pyralis), P08659; purified FLuc, Km substrates, luminescence inhibition; Potency, µM (titrated, usually from 57.5 µM), for inactives: at the highest dose activity change, negative = inhibition, actives largely listed as inhibitors; 6.9% of 360,000 active;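 note: plate controls were vehicle for no effect and reference inhibitor for full effect; nearly all actives have a fitted effect of over 55% in size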
Target sequence (P08659 whole entry, looked up): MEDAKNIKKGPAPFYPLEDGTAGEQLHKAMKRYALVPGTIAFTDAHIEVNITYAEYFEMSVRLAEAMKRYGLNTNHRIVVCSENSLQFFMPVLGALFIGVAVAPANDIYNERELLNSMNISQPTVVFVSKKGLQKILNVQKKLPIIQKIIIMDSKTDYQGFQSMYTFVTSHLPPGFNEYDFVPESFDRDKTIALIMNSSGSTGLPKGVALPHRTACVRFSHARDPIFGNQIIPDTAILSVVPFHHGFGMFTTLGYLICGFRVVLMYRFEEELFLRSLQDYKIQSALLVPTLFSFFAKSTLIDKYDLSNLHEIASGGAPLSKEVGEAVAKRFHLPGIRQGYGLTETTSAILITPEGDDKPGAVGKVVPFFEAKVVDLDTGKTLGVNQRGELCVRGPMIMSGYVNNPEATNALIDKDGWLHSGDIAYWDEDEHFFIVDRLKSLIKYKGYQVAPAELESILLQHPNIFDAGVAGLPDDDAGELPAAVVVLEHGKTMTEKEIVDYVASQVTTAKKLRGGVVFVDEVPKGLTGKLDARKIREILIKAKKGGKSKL
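Biochemical qHTS of compounds, final roughly 60 µM downward over six points, against 10 nM purified firefly luciferase using Km concentrations of substrates (10 uM D-luciferin, 10 uM ATP) in Tris acetate pH 7.5 buffer; luminescence output.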
SMN2 splice enh = qHTS Assay for Enhancers of SMN2 Splice Variant Expression; HEK293 SMN2-luciferase splicing reporter, luminescence, 30-36 h; Potency, µM (doses to about 46.1 µM), inactives show at the top dose activity change, positive = activation, most hits filed as activators; 2.8% of 210,000 active; note: % of control where 0% means no effect; nearly all actives have a fitted effect of over 55% in size
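qHTS luciferase splicing reporter: luminescence rises when SMN2 exon 7 is included in transfected HEK293 cells. Compound exposure lasted 30-36 h at 37C, with 4.5 mM final sodium butyrate as control, followed by a ONE-Glo read.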
* hit, by the source's call; [ ] = dose if it differs, or a comment. Calls come from the whole dose curve; as a rule, active = well fitted curve in the direction sought with a large enough effect; inconclusive = small, poorly fitted or top-dose-only effect, or another doubt; inactive = no such curve, though single readings can be large; an effect the other way counts as inactive or inconclusive. Potency is the fitted concentration of half-maximal effect.

Screening O=C(O)c1c2c(nc3ccccc13)/C(=C/c1ccc(O)cc1)CC2 returned KinaseGlo FLuc -6%, Rab9 promoter act inconclusive, NPC1 promoter act inconclusive, ELG1 genotox -4%, FLuc modulator 0.54µM* and SMN2 splice enh -53%.
Screening CC(C)(C)c1ccc(C(=O)NCC(c2ccco2)S(=O)(=O)c2ccccc2)cc1 (stereo not given) returned FLuc modulator -2%.
COc1cccc(CC(=O)NCc2ccc3c(c2)CCN3C(C)=O)c1 was read as FLuc modulator 2%.
Cc1cc(C(N)=O)c2ccccc2n1 was read as KinaseGlo FLuc 2%, Rab9 promoter act 6%, NPC1 promoter act 0%, ELG1 genotox 0%, FLuc modulator 2% and SMN2 splice enh 2%.
For CCC(=O)NCCc1sc2nc(-c3ccc(OC)cc3)nn2c1C the results were FLuc modulator 19µM*.
CCOC(=O)c1ccc(NC(=O)C2CCCN(c3ncnc4onc(C)c34)C2)cc1 (stereo not given) was read as FLuc modulator 0%.
`CC(C)c1ccc(-c2nnc(N)s2)cc1` gave KinaseGlo FLuc -5%, Rab9 promoter act 2.2µM*, NPC1 promoter act 3.2µM*, ELG1 genotox 18µM*, FLuc modulator 1.9µM* and SMN2 splice enh 14µM*.
For COc1ccc(OCc2ccc(/C=N\NC(=O)c3sccc3C)o2)cc1 the results were Rab9 promoter act inconclusive, NPC1 promoter act inconclusive, ELG1 genotox 13% and FLuc modulator 27µM*.
Screening O=C(COc1ccccc1F)Nc1ccc(-c2nc3ccccc3s2)cc1 returned Rab9 promoter act 0.63µM* and NPC1 promoter act 0.89µM*.
`c1cncc(Nc2nc(-c3ccncc3)cs2)c1` gave KinaseGlo FLuc -3%, Rab9 promoter act 1%, NPC1 promoter act 6%, ELG1 genotox -3%, FLuc modulator inconclusive and SMN2 splice enh -2%.
Screening Cc1cc(=O)[nH]c(N/N=C/c2cc(C)n(-c3ccccc3)c2C)n1 returned Rab9 promoter act inconclusive, NPC1 promoter act 3.2µM*, ELG1 genotox 9.2µM* and FLuc modulator 7.6µM*.
For Cc1ccc(CSc2nnc(SCC(=O)N/N=C/c3c[nH]c4ccccc34)s2)cc1 the results were KinaseGlo FLuc 1%, Rab9 promoter act 14%, NPC1 promoter act 0%, ELG1 genotox inconclusive, FLuc modulator inconclusive and SMN2 splice enh -40%.
Screening O=C(N/C(=C\c1cn(-c2ccccc2)nc1-c1ccccc1)C(=O)N1CCOCC1)c1ccccc1 returned KinaseGlo FLuc -1%, Rab9 promoter act -1%, NPC1 promoter act -1%, ELG1 genotox 0%, FLuc modulator 3% and SMN2 splice enh 2%.
`Cc1ccccc1NC(=O)CSc1nnc(COc2ccc(Cl)cc2)o1` gave FLuc modulator -12%.
`Brc1ccc(C2=NC(Cc3ccccc3)CO2)cc1` (stereo not given) gave KinaseGlo FLuc 3%, Rab9 promoter act inconclusive, NPC1 promoter act inconclusive, ELG1 genotox inconclusive, FLuc modulator 6.7µM* and SMN2 splice enh 7.1µM*.
CC(=O)Nc1ccc(NS(=O)(=O)c2c(C(=O)N3CCC(C)CC3)c(C)n(C)c2C)cc1 was read as FLuc modulator -4%.
For Cc1ccc(S(=O)(=O)c2nnn(-c3ccc(F)c(Cl)c3)c2N)cc1 the results were FLuc modulator 1%.
CC(C)(C)c1ccc(OC(=O)Nc2ccc(O)c(C(=O)O)c2)cc1 was read as KinaseGlo FLuc -3%[7.66 µM], Rab9 promoter act 3%, NPC1 promoter act -1%, ELG1 genotox 6%, FLuc modulator 1.2µM* and SMN2 splice enh -13%[9.22 µM].
COc1ccc(-c2nc3sc(CCNC(=O)c4ccc(Br)o4)c(C)n3n2)cc1 was read as FLuc modulator 11µM*.
O=C(CSc1nnc(SCc2ccccc2)s1)N/N=C/c1ccc(C(=O)O)cc1 was read as Rab9 promoter act -1%, NPC1 promoter act -4%, ELG1 genotox -4% and FLuc modulator 2.4µM*.
For c1ccc(-c2ncc3c(ccc4ccccc43)n2)cc1 the results were KinaseGlo FLuc -25%, Rab9 promoter act 0.79µM*, NPC1 promoter act 4µM*, ELG1 genotox 0.65µM*, FLuc modulator 0.085µM* and SMN2 splice enh 0.5µM*.
Cc1cc(C(=O)CSc2nc(N)cc(N)n2)c(C)n1C1CC1 was read as KinaseGlo FLuc 10%, Rab9 promoter act -4%, NPC1 promoter act -2%, ELG1 genotox -12%, FLuc modulator -4% and SMN2 splice enh -14%.
`CCN(CC)c1ccc(C=Nc2cc(C)ccc2C)c(O)c1` gave KinaseGlo FLuc -7%, Rab9 promoter act 1%, NPC1 promoter act 2%, ELG1 genotox 7%, FLuc modulator 1.7µM* and SMN2 splice enh inconclusive.
`O=C(O)/C=C/C(=O)Nc1ccc(-n2ccc(C(F)(F)F)n2)cc1` gave Rab9 promoter act -5%, NPC1 promoter act 0%, ELG1 genotox 1% and FLuc modulator -5%.
For CC(=O)CSc1nc(-c2ccccc2)c(-c2ccccc2)o1 the results were Rab9 promoter act -1%, NPC1 promoter act 0%, ELG1 genotox -1% and FLuc modulator 3%.
For COc1nc(C)ccc1-c1noc(-c2cccnc2)n1 the results were Rab9 promoter act inconclusive, NPC1 promoter act inconclusive, ELG1 genotox inconclusive and FLuc modulator 24µM*.
`CCCCCN=C(C)c1c(O)c2ccccc2oc1=O` gave Rab9 promoter act inconclusive, NPC1 promoter act inconclusive, ELG1 genotox inconclusive and FLuc modulator 17µM*.
Screening Cc1ccc(-c2cc3nn(-c4ccccc4)c(N)c3c(=O)o2)cc1 returned KinaseGlo FLuc -2%, Rab9 promoter act inconclusive, NPC1 promoter act 25%, ELG1 genotox -2%, FLuc modulator 6µM* and SMN2 splice enh -28%.

Screening results: PubChem BioAssay, National Center for Advancing Translational Sciences (NCATS)
